Measurements: publication PMC7819943, “Rice protein-binding microarrays: a tool to detect cis-acting elements near promoter regions in rice”
In all, about 35,000 sequences were measured (“fluorescence intensity (a.u.)”: median about 10,000, highest 2% from about 52,000 on). This is one part of a sample in which the highest values are shown more often than they occur.

Each sequence was assayed against T1, OsWOX13 (Oryza sativa, UniProt Q5QMM3 1-267) (assay: protein-binding microarray (RPBM); PBS, 2% BSA, 51.3 ng/ul salmon testes DNA, 50 uM zinc acetate, 200 nM TF, 25 C, 1 h; high values mean tight binding). Conditions: protein: recombinant; tags: N-terminal polyhistidine and DsRed monomer fusion (pET32a); label: CyDye5-dUTP incorporated in the synthesized complementary strand; 3' TTTTT single-stranded linker to array surface; dsDNA, one strand shown.
T1 sequence: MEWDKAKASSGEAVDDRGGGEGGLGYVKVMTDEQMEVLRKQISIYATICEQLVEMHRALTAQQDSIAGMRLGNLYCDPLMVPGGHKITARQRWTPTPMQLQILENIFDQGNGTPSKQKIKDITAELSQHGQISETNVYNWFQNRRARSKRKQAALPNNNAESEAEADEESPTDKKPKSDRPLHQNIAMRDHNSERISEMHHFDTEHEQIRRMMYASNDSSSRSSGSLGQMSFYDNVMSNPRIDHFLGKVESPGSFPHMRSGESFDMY
Method in brief: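 Polyhistidine-tagged DsRed fusions of transcription factors, joined at the N-terminus, were expressed in E. coli BL21-CodonPlus and isolated on Ni–NTA. They were incubated at 200 nM for 1 h at 25 °C on a custom Agilent array, double-stranded and BSA-blocked, in PBS with 2% BSA, salmon testes DNA and 50 µM zinc acetate. The binding signal is per-feature fluorescence intensity (arbitrary units) read on an Axon 4000B scanner after washing.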

Point of comparison: “TTTAGACAGTAATTAAAGTCGAATTACATTGCATTGTTCGCGGAGTCACCTAGTGCAG”, binding signal 40300 fluorescence intensity (a.u.). Against it:
- AATCAATTATAACCATTTTCTATTTAATTACCTCACGCACCGGAGTCACCTAGTGCAG — lower, 25700 fluorescence intensity (a.u.)
- ATATAACAGTTTATTCACAAATTATTTTCCGTTTGCAAATCGGAGTCACCTAGTGCAG — lower, 6830 fluorescence intensity (a.u.)
- AATATTGATGCTTAAATTTCTTTCGAAGATCCTATGGAAGCGGAGTCACCTAGTGCAG — lower, 3840 fluorescence intensity (a.u.)
- ATAAATTGATGCCCAATTTTCGAAGATGCTCATAGGGGTGCGGAGTCACCTAGTGCAG — higher, 52500 fluorescence intensity (a.u.)
- ATTGACAAGATAGATTGTTGCCCAATTTTCGAAGATGCTCCGGAGTCACCTAGTGCAG — higher, 42000 fluorescence intensity (a.u.)
- TCCTGTAACAGAATTGGAAAACCCAATCTGGCGACGGCTGCGGAGTCACCTAGTGCAG — lower, 9790 fluorescence intensity (a.u.)
- CTTGACAGGCACCGTGATACTTGGGTTCTTGATATAACTGCGGAGTCACCTAGTGCAG — lower, 34400 fluorescence intensity (a.u.)
- TGATTAATTAGCGAGAGTAATTAATTAATTATAGCCTGCGCGGAGTCACCTAGTGCAG — higher, 61600 fluorescence intensity (a.u.)
- ATGATATAATTAATTAATTAGCGCGCGGTTCCACCTCCCGCGGAGTCACCTAGTGCAG — higher, 60200 fluorescence intensity (a.u.)
- ATATAGTTGTGATTAATTAGTGAGTAGAGTGTGATACCTGCGGAGTCACCTAGTGCAG — lower, 22100 fluorescence intensity (a.u.)
- TAGCTTAATTTGATTTCTATTTAAGACCTTGACATTAACGCGGAGTCACCTAGTGCAG — lower, 24400 fluorescence intensity (a.u.)
- TTAAAATTATTTTATAATTAATATTTATTATTATTATTAGCGGAGTCACCTAGTGCAG — lower, 12400 fluorescence intensity (a.u.)
- CTGACTGGCTCTGATTAATTAATTGATGATCGATCGAGCGCGGAGTCACCTAGTGCAG — higher, 49800 fluorescence intensity (a.u.)
- GTAATTGATTTTCTGGCGCGATTAAGAGCTTGGTATATAGCGGAGTCACCTAGTGCAG — higher, 59200 fluorescence intensity (a.u.)
- GCGTAATTAGGCGGAGAGATTATAGGGAGAGAGATCGCGACGGAGTCACCTAGTGCAG — lower, 16700 fluorescence intensity (a.u.)
- AATCCTCTTAATTATTATTAGCGGTTCGTCCTATGATCTTCGGAGTCACCTAGTGCAG — lower, 7080 fluorescence intensity (a.u.)
- GAGCATGATTACTTAAATATTAGCTAATTCTTTCTTTAAACGGAGTCACCTAGTGCAG — lower, 15500 fluorescence intensity (a.u.)
- GTTGTACCACTGATTGGACTGCCTGCTTACCGATAATTAACGGAGTCACCTAGTGCAG — lower, 24500 fluorescence intensity (a.u.)
- TTCTTGATGGAAATTGAAATTGTGTGTGTGGGATGCAGGACGGAGTCACCTAGTGCAG — higher, 46400 fluorescence intensity (a.u.)
- ACACTAATAGGTCATGTCCATTTCCATCCCATTTCCATTGCGGAGTCACCTAGTGCAG — lower, 7050 fluorescence intensity (a.u.)
- AGACTATTTACAAAACTAATTACATAAATGAAAGCTAACTCGGAGTCACCTAGTGCAG — lower, 5260 fluorescence intensity (a.u.)
- TAAATTATTTTCTATTTATAAATATGTCGTTTGCCTTATTCGGAGTCACCTAGTGCAG — lower, 4180 fluorescence intensity (a.u.)
- AATTGACAAAGATGAAACACATGTGGACTGGACTACTCGACGGAGTCACCTAGTGCAG — lower, 3660 fluorescence intensity (a.u.)
- ATATAAATTGACTATTAAATATATTGACTATATGTAAATTCGGAGTCACCTAGTGCAG — lower, 25600 fluorescence intensity (a.u.)
- AATTAACGGAGGAAACTCCAATCAGATACGCAGACGGACACGGAGTCACCTAGTGCAG — lower, 8430 fluorescence intensity (a.u.)
- TATATATATATATATATATATATATATATATATATAGACACGGAGTCACCTAGTGCAG — lower, 7880 fluorescence intensity (a.u.)
- TTACACTGATTGATGCTCCACATGAACACCACATGCATTTCGGAGTCACCTAGTGCAG — lower, 32600 fluorescence intensity (a.u.)
- ATTGCTGATTGAGCATGTAGACATTGCTAGTGGTAGTACGCGGAGTCACCTAGTGCAG — higher, 58000 fluorescence intensity (a.u.)
- AACACAGGCTGATGAATGATGATTGAATGAACAGAGACAACGGAGTCACCTAGTGCAG — lower, 22900 fluorescence intensity (a.u.)
- ATTGATGAATGTTGACAAACCTGGTTTGATTTGGAGGGAACGGAGTCACCTAGTGCAG — lower, 23500 fluorescence intensity (a.u.)
- ATGATTGACAAGATGAATCAGCACGCTGTTGGAAAAGGGACGGAGTCACCTAGTGCAG — higher, 55400 fluorescence intensity (a.u.)
- ATTTGATTTGATCACAACACATTAGCTTGGTTGCTCCATGCGGAGTCACCTAGTGCAG — higher, 41800 fluorescence intensity (a.u.)
- CTCTAGTTGATGATGGAAATCATTGACAAGAACTATAGCACGGAGTCACCTAGTGCAG — lower, 22100 fluorescence intensity (a.u.)
- AACAGCTGATGAGTGATGATTGACAGACATCACACGCGGACGGAGTCACCTAGTGCAG — higher, 57600 fluorescence intensity (a.u.)
- CACCATGATTGATTGCTCCATGCACACACATTGAGACACGCGGAGTCACCTAGTGCAG — higher, 59700 fluorescence intensity (a.u.)
- AGTGATTATTTATTGGAGTACGATTGAGACCCTTGGTACGCGGAGTCACCTAGTGCAG — lower, 33400 fluorescence intensity (a.u.)
- TATCTGATGAGAGCAGATTGCCACACATCACAGCATGCAGCGGAGTCACCTAGTGCAG — lower, 10300 fluorescence intensity (a.u.)
- TGGCTGCTGATTGCAACAGTGGTACTGACATTAGCAGCAGCGGAGTCACCTAGTGCAG — lower, 16300 fluorescence intensity (a.u.)
- ATTATGTAAATTTTGACTAATGTTTAGTCGAAGTGCAAGTCGGAGTCACCTAGTGCAG — lower, 8100 fluorescence intensity (a.u.)
- TGTCACAAATCTAATGGTATAATTAGTTCATAGTTCGGATCGGAGTCACCTAGTGCAG — lower, 8340 fluorescence intensity (a.u.)
- TCTAAATTTTCATGACATGGTACCATACTACAAATCCATCCGGAGTCACCTAGTGCAG — lower, 9500 fluorescence intensity (a.u.)
